Dicer inh = inhibitors of Dicer pre-microRNA processing, primary screen, biochemical, cat-ELCCA, chemiluminescence; cat-ELCCA pre-miR-21 Dicer processing; hits give high values; z-score at 25 µM; actives 6% (n = 47,000); AID 1347074, 2019; in the data active = z-score above about 3, passing the limit was not always enough;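 note: plate controls were vehicle for no effect and no enzyme for full effect; higher signal means more uncleaved substrate so more Dicer inhibition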
Target sequence (Q9UPY3 whole entry, looked up): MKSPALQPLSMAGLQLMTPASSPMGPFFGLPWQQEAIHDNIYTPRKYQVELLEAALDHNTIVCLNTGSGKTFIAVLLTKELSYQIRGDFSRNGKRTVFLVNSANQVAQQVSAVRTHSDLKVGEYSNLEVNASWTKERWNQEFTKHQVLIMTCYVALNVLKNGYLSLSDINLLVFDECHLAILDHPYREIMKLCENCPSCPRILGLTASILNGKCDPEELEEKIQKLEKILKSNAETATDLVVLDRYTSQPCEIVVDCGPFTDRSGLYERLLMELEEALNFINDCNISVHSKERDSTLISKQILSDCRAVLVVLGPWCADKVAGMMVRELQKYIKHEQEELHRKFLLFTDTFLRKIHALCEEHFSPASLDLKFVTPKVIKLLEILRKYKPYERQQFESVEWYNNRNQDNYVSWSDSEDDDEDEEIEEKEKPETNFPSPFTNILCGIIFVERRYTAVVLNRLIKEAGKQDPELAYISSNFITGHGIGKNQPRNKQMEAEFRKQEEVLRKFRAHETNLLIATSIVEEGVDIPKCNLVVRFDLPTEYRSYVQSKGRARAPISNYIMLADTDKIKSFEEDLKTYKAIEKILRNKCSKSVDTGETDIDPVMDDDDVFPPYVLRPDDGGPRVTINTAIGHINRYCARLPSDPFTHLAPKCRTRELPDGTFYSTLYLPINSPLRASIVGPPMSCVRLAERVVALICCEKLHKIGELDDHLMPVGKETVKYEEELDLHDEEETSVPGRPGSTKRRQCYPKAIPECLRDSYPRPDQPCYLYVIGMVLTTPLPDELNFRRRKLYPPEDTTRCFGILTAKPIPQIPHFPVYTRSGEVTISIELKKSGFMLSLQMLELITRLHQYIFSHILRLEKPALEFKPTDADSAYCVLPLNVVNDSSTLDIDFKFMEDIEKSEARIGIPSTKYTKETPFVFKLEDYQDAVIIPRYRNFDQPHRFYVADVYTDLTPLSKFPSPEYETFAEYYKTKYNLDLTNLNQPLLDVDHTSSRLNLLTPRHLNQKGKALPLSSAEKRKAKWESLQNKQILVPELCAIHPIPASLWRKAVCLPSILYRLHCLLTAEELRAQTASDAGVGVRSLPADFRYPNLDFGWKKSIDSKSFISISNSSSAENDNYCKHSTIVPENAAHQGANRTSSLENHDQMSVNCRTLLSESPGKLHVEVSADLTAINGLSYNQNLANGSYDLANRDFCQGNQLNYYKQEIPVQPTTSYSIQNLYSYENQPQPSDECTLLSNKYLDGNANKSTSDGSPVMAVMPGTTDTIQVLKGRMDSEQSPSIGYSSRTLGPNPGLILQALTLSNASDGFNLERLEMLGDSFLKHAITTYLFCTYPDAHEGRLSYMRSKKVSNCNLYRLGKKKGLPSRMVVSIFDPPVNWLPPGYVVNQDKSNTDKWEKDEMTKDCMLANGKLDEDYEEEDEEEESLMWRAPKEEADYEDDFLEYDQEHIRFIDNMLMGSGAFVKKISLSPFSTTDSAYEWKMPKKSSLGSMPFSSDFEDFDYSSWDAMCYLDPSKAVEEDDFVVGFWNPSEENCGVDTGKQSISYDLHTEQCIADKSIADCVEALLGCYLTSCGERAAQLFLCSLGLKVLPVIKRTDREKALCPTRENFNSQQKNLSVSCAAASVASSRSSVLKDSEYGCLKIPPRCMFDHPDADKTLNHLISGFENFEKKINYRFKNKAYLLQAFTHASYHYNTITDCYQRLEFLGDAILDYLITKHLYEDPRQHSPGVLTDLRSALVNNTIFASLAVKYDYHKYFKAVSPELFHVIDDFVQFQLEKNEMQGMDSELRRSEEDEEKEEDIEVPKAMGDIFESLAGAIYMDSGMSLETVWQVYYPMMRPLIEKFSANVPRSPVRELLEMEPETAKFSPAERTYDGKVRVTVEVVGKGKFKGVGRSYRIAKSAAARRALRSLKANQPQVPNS
* hit, by the source's call. This excerpt belongs to a sample that is enriched for hits.

SMILES	Dicer inh
Cc1cc(=O)[nH]c(N/N=C\c2cccc3ccccc23)n1	3.32*
Nc1nc2c(nc(N3CCCCCC3)n2[C@H]2O[C@@H](CO)[C@H](O)[C@@H]2O)c(=O)[nH]1	-0.5
COc1ccc(S(=O)(=O)Nc2cc(Cl)c3oc(=O)sc3c2)cc1OC	4.32*
Cc1ccccc1-c1nnc2c3ccccc3c(C)nn12	4.96*
CCOC(=O)N1CCN(CC(O)COc2cc(C)ccc2C(C)C)CC1 (stereo not given)	3.48*
COc1ccc(N2C(=O)CCC2=O)cc1	-0.74
N#C/C(=C\N1CCc2ccccc2C1)C(=O)c1cccs1	0.66
Cc1onc(-c2ccccc2)c1C(=O)NCCNC(=O)c1c(-c2ccccc2)noc1C	1.2
NC(=O)COc1ccc(C2=Nc3ccccc3NC(c3ccccc3)C2)cc1 (stereo not given)	1.4
O=C(CO/N=C/c1c(Cl)cccc1Cl)NNC(=O)c1cccc(Cl)c1	2.41
Cc1ccc(-c2nnc(SCC(=O)O)o2)cc1	0.56
COc1ccccc1NC(=O)Nc1cc(C)nn1C	-1.71
N#C/C(=C\Nc1cc(C(F)(F)F)cc(C(F)(F)F)c1)C(=O)Nc1ccc(F)c(Cl)c1	-0.31
CCNC(=O)N1c2cc(C)ccc2C(C)=CC1(C)C	-0.05
CCc1ccc(C2CC(=O)NC(SCC(=O)OC)=C2C#N)cc1 (stereo not given)	0.55
NCCc1nnc(SCc2cccc(Cl)c2)o1	0.36
O=C(Cn1nnc(N2CCCCC2)n1)c1ccc(Cl)cc1	-0.11
CN(C)Cc1c(O)ccc2ccccc12	5.31*
CCOC(=O)/C(C#N)=C/Nc1cc(C(=O)OC)ccc1C	0.09
Cc1ccc(-n2c(-c3ccc(Cl)cc3)cn3c4c(=O)n(C)c(=O)n(C)c4nc23)cc1N	-2.2
COC(=O)NC(=O)c1ccc(Oc2ccc(C(F)(F)F)cc2[N+](=O)[O-])cc1	2.59
COc1ccc(Oc2c(Cl)cnn(-c3ccc([N+](=O)[O-])cc3)c2=O)cc1	-2.12
CCOC(=O)c1ccc(NC(=S)NN)cc1	3.51*
CCOC(=O)C1=C(C)NC2=C(C(=O)c3ccccc32)C1c1ccc(OC)cc1 (stereo not given)	3.3*
C[C@H]1c2cccc(O)c2C(O)=C2C(=O)[C@]3(O)C(O)=C(C(N)=O)C(=O)[C@@H](N(C)C)[C@@H]3[C@@H](O)[C@@H]21	-0.88
SMILES	Dicer inh
Cn1nc(-c2ccc(Sc3ccc(Cl)cc3)s2)cc1C(F)(F)F	-0.62
COC(=O)c1c(N)oc2c(-c3ccc(C)cc3)c3c(C(=O)OC)c(N)oc3cc12	3.8*
C/C(Nc1ccc([N+](=O)[O-])cc1)=C1/CCOC1=O	1.55
CC(Sc1nnc2sc3ccccc3n12)C(=O)O (stereo not given)	0.44
O=C(c1ccncc1)N1CCN(C(=O)c2cccs2)CC1	-1.42
OCCNc1ncnc2c1c(-c1ccccc1)c(-c1ccccc1)n2Cc1ccco1	5.89*
C=CCOC(=O)Oc1ccc2c(=O)c(Oc3cc(C)cc(C)c3)coc2c1	3.01*
Cn1c(N/N=C/c2ccc(Br)cc2)nc2c1c(=O)n(Cc1cccc(F)c1)c(=O)n2C	1.57
Cc1cc(C)c2c(c1)-c1cc(C)nn1C(c1cccc(O)c1)N2 (stereo not given)	1.25
Cc1cccc(C)c1NC(=O)C(C)N (stereo not given)	0.84
COc1ccc(/C=C(\C#N)C(N)=O)cc1Br	-0.73
Cc1nn(-c2ccc([N+](=O)[O-])cc2)c2[nH]c3ccccc3c(=O)c12	4.16*
Cc1ccc(C(=O)c2oc3ccccc3c2N)cc1	0.43
COC(=O)c1sccc1Oc1cc(C(F)(F)F)nc2c(C(=O)OC)scc12	-0.87
CC12C=CC(C)(O1)C1C(=O)N(c3ccc(-c4ccccc4)cc3)C(=O)C12 (stereo not given)	1.52
Cc1ccc(/C=C/c2nn3c(-c4ccco4)nnc3s2)cc1C	2.21
COC(CNC(=S)Nc1cc(Cl)c(Cl)cc1Cl)OC	-0.66
c1ccc(-c2nc(NC3CCCCC3)c3ccccc3n2)cc1	0.99
CCc1sc(-c2c(C#N)c(N)nc3c2CCCC3)cc1[N+](=O)[O-]	-0.69
O=S1(=O)C=CC(Sc2nnc[nH]2)C1 (stereo not given)	-0.49
O=C(CN1C(=O)c2cccc3cccc1c23)N1CCN(c2ccc(F)cc2)CC1	-0.9
O=C(CCc1ccccc1)NNc1c(Cl)cccc1Cl	-1.85
CCCCCCCNC1CC(=O)N(c2ccc(F)cc2)C1=O (stereo not given)	3.85*
Cc1ccccc1-c1cc(=O)c2cc(Cl)ccc2o1	2.17
CC1(C23CC4CC(CC(C4)C2)C3)CC(=O)O1 (stereo not given)	1.02
SMILES	Dicer inh
Cc1ccccc1OCc1nc(C#N)c(N2CC(C)OC(C)C2)o1 (stereo not given)	0.49
CCC1(c2ccccc2)OC(c2ccc([N+](=O)[O-])cc2)Nc2ccccc21 (stereo not given)	1.93
Cc1cccc2nc(-c3ccno3)oc(=O)c12	1.33
Cn1c2c(c(=O)[nH]c1=O)C(c1ccc(-c3ccccc3)cc1)C1=C(N2)c2ccccc2C1=O (stereo not given)	4.59*
Cc1onc(-c2ccccc2Cl)c1NC(=O)NCCc1ccncc1	-0.43
N#Cc1c(N2C(=O)C3CC=C(Cl)CC3C2=O)sc2c1CCCC2 (stereo not given)	1.28
CN1CNc2c(c(=O)n(C)c(=O)n2C)C1	-2.45
Cc1c(C#N)c(NC(=O)c2cc(Cl)cc(Cl)c2)n(CC2CC2)c1C	-0.62
